Counter-ions that a name gives are not always drawn. ± gives the standard error. The campaign covered roughly 1,300 compounds. About 130 (10%) showed an effect of 50% or more. The full list was thinned out, with strong results kept by preference.
Test system: Trichoderma virens ATCC 9645
Test: growth yield (OD600) with compound + IPBC relative to untreated control; higher = less growth inhibition
Conditions: compound concentration: 100 uM, IPBC concentration: 200 ng/ml
Outline: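 Trichoderma virens ATCC 9645 spores, from potato dextrose agar plates grown for 7 days, were brought to 15,000 spores ml^−1 in potato dextrose broth and dispensed as 100 μl aliquots into 96-well plates. Each aliquot received library compounds at 100 μM final, with or without a biocide at 200 ng ml^−1, before growth at 30 °C and OD600 readings on a BioTek EL800 at 40 h and 72 h. Growth is expressed relative to the control containing neither agent and represents means of duplicate screens.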

Compound | growth yield (40 h) [%] | growth yield (72 h) [%]
CC(CCc1ccccc1)NCC(O)c1ccc(O)c(C(N)=O)c1 (stereo unspecified) [Labetalol hydrochloride] + CCCCNC(=O)OCC#CI [3-iodo-2-propynyl butylcarbamate (IPBC)] | 73.38 ± 0.32 | 87.15 ± 0.1
CN[C@@H]1C[C@@H](c2ccc(Cl)c(Cl)c2)c2ccccc21 [Indatraline hydrochloride] + CCCCNC(=O)OCC#CI [3-iodo-2-propynyl butylcarbamate (IPBC)] | 29.4 ± 4.9 | 79.5 ± 1.7
C[C@]12C[C@H](O)[C@H]3[C@@H](CCC4=CC(=O)CC[C@@]43C)[C@@H]1CC[C@@H]2C(=O)CO [Corticosterone] + CCCCNC(=O)OCC#CI [3-iodo-2-propynyl butylcarbamate (IPBC)] | 94.2 ± 7.8 | 96.6 ± 5.6
NC(=O)N1c2ccccc2CC(=O)c2ccccc21 [Oxcarbazepine] + CCCCNC(=O)OCC#CI [3-iodo-2-propynyl butylcarbamate (IPBC)] | 83.4 ± 2.4 | 92.9 ± 1.9
NC(Cc1cc(I)c(Oc2cc(I)c(O)c(I)c2)c(I)c1)C(=O)O (stereo unspecified) [Thyroxine (L)] + CCCCNC(=O)OCC#CI [3-iodo-2-propynyl butylcarbamate (IPBC)] | 100 ± 11 | 98.8 ± 9
CN(C)CCN(Cc1ccc(Cl)cc1)c1ccccn1 [Chloropyramine hydrochloride] + CCCCNC(=O)OCC#CI [3-iodo-2-propynyl butylcarbamate (IPBC)] | 76.1 ± 1.1 | 92.3 ± 2.3
O=C(O)Cc1cc(I)c(Oc2ccc(O)c(I)c2)c(I)c1 [Tiratricol, 3,3',5-triiodothyroacetic acid] + CCCCNC(=O)OCC#CI [3-iodo-2-propynyl butylcarbamate (IPBC)] | 44 ± 1.8 | 73.41 ± 0.63
COc1ccc(OC)c(C(O)CNC(=O)CN)c1 (stereo unspecified) [Midodrine hydrochloride] + CCCCNC(=O)OCC#CI [3-iodo-2-propynyl butylcarbamate (IPBC)] | 96.1 ± 4.3 | 104 ± 2.1
CCCCCCCCCCCCCCCC[N+](C)(C)CCN(Cc1ccc(OC)cc1)c1ncccn1 [Thonzonium bromide] + CCCCNC(=O)OCC#CI [3-iodo-2-propynyl butylcarbamate (IPBC)] | 3.34 ± 0.16 | 2.62 ± 0.1
CCCCC(CC)CN1CN(CC(CC)CCCC)CC(C)(N)C1 (stereo unspecified) [Hexetidine] + CCCCNC(=O)OCC#CI [3-iodo-2-propynyl butylcarbamate (IPBC)] | 28.6 ± 8.6 | 91.1 ± 1.8
CCCN1CCCC[C@H]1C(=O)Nc1c(C)cccc1C [Ropivacaine hydrochloride] + CCCCNC(=O)OCC#CI [3-iodo-2-propynyl butylcarbamate (IPBC)] | 88.5 ± 1.4 | 91.98 ± 0.1
CCn1cc(C(=O)O)c(=O)c2cc(F)c(N3CCNCC3)nc21 [Enoxacin] + CCCCNC(=O)OCC#CI [3-iodo-2-propynyl butylcarbamate (IPBC)] | 83.9 ± 1.6 | 87 ± 1.5
C[C@]12C=CC(=O)C=C1CC[C@@H]1[C@@H]2[C@@H](O)C[C@@]2(C)[C@H]1CC[C@]2(O)C(=O)CO [Prednisolone] + CCCCNC(=O)OCC#CI [3-iodo-2-propynyl butylcarbamate (IPBC)] | 82.8 ± 2.1 | 92.5 ± 0.42
CCN(CC)CCNc1ccc(CO)c2sc3ccccc3c(=O)c12 [Hycanthone] + CCCCNC(=O)OCC#CI [3-iodo-2-propynyl butylcarbamate (IPBC)] | 124 ± 2.7 | 120 ± 0.63
Cc1ccc(-c2ncc(Cl)cc2-c2ccc(S(C)(=O)=O)cc2)cn1 [Etoricoxib] + CCCCNC(=O)OCC#CI [3-iodo-2-propynyl butylcarbamate (IPBC)] | 88.79 ± 0.48 | 91.14 ± 0.73
CCCC(C)(COC(N)=O)COC(=O)NC(C)C (stereo unspecified) [Carisoprodol] + CCCCNC(=O)OCC#CI [3-iodo-2-propynyl butylcarbamate (IPBC)] | 84.8 ± 5.1 | 92.7 ± 5.5
COc1ccnc(C[S+]([O-])c2nc3cc(OC(F)F)ccc3[nH]2)c1OC (stereo unspecified) [Pantoprazole sodium] + CCCCNC(=O)OCC#CI [3-iodo-2-propynyl butylcarbamate (IPBC)] | 73.5 ± 2.4 | 98.9 ± 0.94
C[C@]12Cc3c[nH]nc3C[C@@H]1CC[C@@H]1[C@@H]2CC[C@@]2(C)[C@H]1CC[C@]2(C)O [Stanozolol] + CCCCNC(=O)OCC#CI [3-iodo-2-propynyl butylcarbamate (IPBC)] | 91.02 ± 0.16 | 95.9
CCC(C)n1ncn(-c2ccc(N3CCN(c4ccc(OCC5COC(Cn6cncn6)(c6ccc(Cl)cc6Cl)O5)cc4)CC3)cc2)c1=O (stereo unspecified) [Itraconazole] + CCCCNC(=O)OCC#CI [3-iodo-2-propynyl butylcarbamate (IPBC)] | 14.3 ± 1.9 | 11.3 ± 1.7

Compound | growth yield (40 h) [%] | growth yield (72 h) [%]
COc1ccc(CN(CCN(C)C)c2ccccn2)cc1 [Pyrilamine maleate] + CCCCNC(=O)OCC#CI [3-iodo-2-propynyl butylcarbamate (IPBC)] | 82.8 ± 4.6 | 92.4 ± 4.9
C#C[C@]1(O)CC[C@H]2[C@@H]3CCc4cc(OC)ccc4[C@H]3CC[C@@]21C [Ethynylestradiol 3-methyl ether] + CCCCNC(=O)OCC#CI [3-iodo-2-propynyl butylcarbamate (IPBC)] | 87 ± 16 | 88.9 ± 12
CC[C@@H]([C@H](C)O)n1ncn(-c2ccc(N3CCN(c4ccc(OC[C@@H]5CO[C@@](Cn6cncn6)(c6ccc(F)cc6F)C5)cc4)CC3)cc2)c1=O [Posaconazole] + CCCCNC(=O)OCC#CI [3-iodo-2-propynyl butylcarbamate (IPBC)] | 3.97 ± 1.4 | 3.78 ± 1.7
CC(C)N1CCN(c2ccc(OCC3COC(Cn4cncn4)(c4ccc(Cl)cc4Cl)O3)cc2)CC1 (stereo unspecified) [Terconazole] + CCCCNC(=O)OCC#CI [3-iodo-2-propynyl butylcarbamate (IPBC)] | 69.9 ± 2.5 | 87 ± 1.3
CCN1CC(CCN2CCOCC2)C(c2ccccc2)(c2ccccc2)C1=O (stereo unspecified) [Doxapram hydrochloride] + CCCCNC(=O)OCC#CI [3-iodo-2-propynyl butylcarbamate (IPBC)] | 88.6 ± 1.3 | 91.14 ± 0.32
NS(=O)(=O)c1cc2c(cc1C(F)(F)F)NCNS2(=O)=O [Hydroflumethiazide] + CCCCNC(=O)OCC#CI [3-iodo-2-propynyl butylcarbamate (IPBC)] | 89.1 ± 1.1 | 92.4 ± 0.73
CN[C@H]1CC[C@@H](c2ccc(Cl)c(Cl)c2)c2ccccc21 [Sertraline] + CCCCNC(=O)OCC#CI [3-iodo-2-propynyl butylcarbamate (IPBC)] | 30.8 ± 4.1 | 82.5 ± 2
CC(=O)N1CCN(c2ccc(OCC3COC(Cn4ccnc4)(c4ccc(Cl)cc4Cl)O3)cc2)CC1 (stereo unspecified) [Ketoconazole] + CCCCNC(=O)OCC#CI [3-iodo-2-propynyl butylcarbamate (IPBC)] | 3.34 ± 0.48 | 2.52 ± 0.42
C[N+]1([O-])[C@@H]2C[C@@H](OC(=O)[C@H](CO)c3ccccc3)C[C@H]1[C@@H]1O[C@@H]12 (stereo partly specified) [Scopolamin-N-oxide hydrobromide] + CCCCNC(=O)OCC#CI [3-iodo-2-propynyl butylcarbamate (IPBC)] | 103 ± 2.2 | 102 ± 1.1
N[C@@H](Cc1cc(I)c(Oc2ccc(O)c(I)c2)c(I)c1)C(=O)O [Liothyronine] + CCCCNC(=O)OCC#CI [3-iodo-2-propynyl butylcarbamate (IPBC)] | 93.1 ± 10 | 98.1 ± 6.4
COc1cc(NC(C)CCCN)c2ncccc2c1 (stereo unspecified) [Primaquine diphosphate] + CCCCNC(=O)OCC#CI [3-iodo-2-propynyl butylcarbamate (IPBC)] | 73.7 ± 11 | 117.7 ± 1.1
CO[C@@]1(NC(=O)C2SC(=C(C(N)=O)C(=O)O)S2)C(=O)N2C(C(=O)O)=C(CSc3nnnn3C)CS[C@@H]21 (stereo partly specified) [Cefotetan] + CCCCNC(=O)OCC#CI [3-iodo-2-propynyl butylcarbamate (IPBC)] | 94.8 ± 2.4 | 96.5 ± 1.9
COc1cc([C@@H]2c3cc4c(cc3[C@H](O)[C@H]3COC(=O)[C@H]23)OCO4)cc(OC)c1OC [Podophyllotoxin] + CCCCNC(=O)OCC#CI [3-iodo-2-propynyl butylcarbamate (IPBC)] | 104 ± 6.3 | 102 ± 4.5
CN(C)CCCSC(=N)N [Dimaprit dihydrochloride] + CCCCNC(=O)OCC#CI [3-iodo-2-propynyl butylcarbamate (IPBC)] | 93.9 ± 6.5 | 95.8 ± 4.3
CC(C)c1cccc(C(C)C)c1O [Propofol] + CCCCNC(=O)OCC#CI [3-iodo-2-propynyl butylcarbamate (IPBC)] | 101 ± 2.9 | 98.4 ± 1.3
COC(c1ccccc1)(c1ccccc1)[C@H](Oc1nc(C)cc(C)n1)C(=O)O [Ambrisentan] + CCCCNC(=O)OCC#CI [3-iodo-2-propynyl butylcarbamate (IPBC)] | 89.3 ± 5.7 | 93.9 ± 3.9
Cc1c(N(C)CS(=O)(=O)O)c(=O)n(-c2ccccc2)n1C [Dipyrone] + CCCCNC(=O)OCC#CI [3-iodo-2-propynyl butylcarbamate (IPBC)] | 92.4 ± 6.7 | 87.9 ± 5.2
CCOC1O[C@H]([C@@H](COCc2ccccc2)OCc2ccccc2)[C@H](OCc2ccccc2)[C@H]1O (stereo partly specified) [Tribenoside] + CCCCNC(=O)OCC#CI [3-iodo-2-propynyl butylcarbamate (IPBC)] | 75.4 ± 2.1 | 88.1 ± 1.1
CO[C@@]1(NC(=O)C(C(=O)O)c2ccc(O)cc2)C(=O)N2C(C(=O)O)=C(CSc3nnnn3C)CO[C@@H]21 (stereo partly specified) [Moxalactam disodium salt] + CCCCNC(=O)OCC#CI [3-iodo-2-propynyl butylcarbamate (IPBC)] | 97.1 ± 14 | 96 ± 7.7
